Only a selection was taken, and hits are over-represented in it overall.
Pf Dd2 growth: blocks in vitro growth of P. falciparum Dd2. P. falciparum Dd2 growth, SYBR Green, 72 h. Potency, µM (series often up to 28.9 µM), without a hit: top-dose activity, negative = inhibition, usual class: inhibitors. 120,000 tested, 4.3% active. AID 1347417; active = well fitted inhibition curve with a large enough effect;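 note: plate controls were DMSO vehicle for no effect and reference drug for full effect; nearly all actives have a fitted effect of over 65% in size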
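Readout: SYBR Green fluorescence, 485 nm excitation, 535 nm emission, after ~16 h lysis at 37C. Before that, Dd2-infected red cells (2.5% hematocrit) grew 72 h with compound, 29 uM top final concentration.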
Starred values were filed as active, the others as inactive; i = inactive; [ ] = dose if it differs, or a comment. Potency is the fitted concentration of half-maximal effect.

SMILES | Pf Dd2 growth
COc1ccc(Br)c2c1-c1nc(NC(=O)c3ccccc3SC)sc1C2 | -5%
CN1CC(=O)N(C2CCC2)Cc2c(NCc3cccs3)ncnc21 | i
O=C1CCC2(CNC(=O)c3cnccn3)CCCC=C2N1 (centres undefined) | 1%
C[C@@H](NC(=O)C1CC1)c1onc(-c2ccc(Cl)cc2)c1C(=O)O | -14%[44.1 µM]
O=C(NCC1CCCCO1)c1coc(COc2cccc(C(F)(F)F)c2)n1 (centres undefined) | -24%
CCOC(=O)N1CCC(NC(=O)c2cnn(-c3ccc(OC)cc3)c2C2CCN(C(=O)OC(C)(C)C)CC2)CC1 | 8.9µM*
Cc1cn2nc(C(=O)Nc3cccc(F)c3C)cc2c(N(C)Cc2ccccc2)n1 | -3%
C[S+](=O)([O-])N1CC2(Cc3ccccc31)CN(C(=O)c1ccccc1F)C2 | i
CCN1CCN(Cc2nc3cc(NC(=O)c4cccc([N+](=O)[O-])c4)ccc3n2CC)CC1 | 7.9µM*
COc1ccc(Cl)cc1NC(=O)CCC1CCCN(c2ccc(C(F)(F)F)cn2)C1 (centres undefined) | -23%
O=C1CC(c2ccccc2)Cc2[nH]c(=O)c(C(=O)Nc3cccc(Cl)c3)cc21 (centres undefined) | -13%
COc1ccc(-c2cccc3c2CCNC3)cc1OC | 11µM*
O=C(CN1CCCC1)N[C@H]1CC[C@H](Nc2nccc(-c3cccnc3)n2)C1 | -3%
Cc1ccc(Cn2c(C3CCN(C(=O)c4ccc(C#N)cc4)CC3)n[nH]c2=O)cc1 | i
O=C(Cc1ccsc1)N1CCC(Cc2nc(-c3ccc(F)cc3)no2)CC1 | -5%
CN(Cc1cccc(CCN)c1)Cc1cnn(-c2ccc(F)cc2)c1 | 10µM*
CC(C)NC(=O)C1CCC(=O)N1C1CCN(C(=O)CCC2CCCC2)CC1 (centres undefined) | 15%
OC1(CN2CCC(OCc3ccccn3)CC2)CNCCOC1 (centres undefined) | -19%
Cc1cc(O)c(CN2CCN(c3ccc(F)cc3)CC2)c2oc(=O)cc(C)c12 | 11µM*
C=CCNC(=O)CCc1c(C)nn(-c2ccc(F)cc2)c1Oc1ccccc1F | i
COc1cc2nc(SCC(=O)Nc3ccc(F)cc3)n3nc(CCn4c(C)nc5ccccc54)nc3c2cc1OC | i
Cc1nn(-c2ccccc2)c2nc(C3CC3)cc(C(=O)NCc3ccccc3Cl)c12 | i
O=C1Nc2ccccc2CC12CCCN2Cc1ccc(Cl)cc1 (centres undefined) | 6%
CCCN(CCC)C(=O)[C@@]12CCCC[C@H]1N(CCC(C)C)C(=O)CC2 | 10µM*
O=C(O)CCC(=O)N1Cc2ccccc2CC2(CCCN2Cc2ccncc2)C1 (centres undefined) | 4%
SMILES | Pf Dd2 growth
Cc1ccc(-c2nc(CCNC(=O)c3ccc(C)c(C)c3)cs2)cc1 | 14%
Cc1nn(C)c(C)c1S(=O)(=O)N1CCC(c2noc(C3CC3)n2)C1 (centres undefined) | 30%[5.79 µM]
CN1Cc2ncnc(NCC3CC3)c2CN(c2ccccc2)C1=O | 1%[44.1 µM]
CCOC(=O)Cn1c(=O)n(CC2CCCO2)c2nc(-c3ccccc3)nc(C(N)=O)c21 (centres undefined) | -15%
CC(=O)N1CCN(C(=O)N2CC3CC(C2)[C@H]2CCCC(=O)N2C3)CC1 (some centres undefined) | 21%
CCCc1ccc(S(=O)(=O)N2CCN(C3CCN(CCC(C)C)C3=O)CC2)cc1 (centres undefined) | 5.6µM*
Cc1nnnn1-c1cccc(C(=O)Nc2ccc3c(c2)C(=O)N2CCC[C@H]2C(=O)N3)c1 | -3%
COc1ccccc1NC(=O)c1c(NC(=O)c2ccco2)sc2c1CCC(C(C)(C)C)C2 (centres undefined) | -2%
COc1ccc(NC(=O)CSc2nc3ccccc3n2CC(=O)Nc2cccc(C)c2C)cc1 | 2%
O=C(c1ccccc1OCC1CCCN(Cc2ccncc2F)C1)N1CCOCC1 (centres undefined) | i
CCc1ccccc1S(=O)(=O)N1CCN(C2CCN(CCC(C)C)C2=O)CC1 (centres undefined) | 10µM*
COCC1CN(C(=O)CC2CCN(C(C)=O)CC2)CC12CCNCC2 (centres undefined) | 18%
O=C(c1cc(-c2ccccc2F)n[nH]1)N1CCC2(CCCN(Cc3ccccc3F)C2)C1 (centres undefined) | 8.9µM*
CCCN(CCC)CCCNC(=O)C1CCN(S(=O)(=O)c2cccc3nsnc23)CC1 | i
O=C(CSC12CC3CC(CC(C3)C1)C2)NC1CCCN(c2ncccn2)C1 (centres undefined) | -22%
CCN1CCN(CCCNC(=O)c2cnn(-c3ccccc3)c2C2CCN(C(=O)OC(C)(C)C)CC2)CC1 | -29%
Cc1nc(-c2ccccc2)cc([C@H]2CN3CC[C@H]2C[C@@H]3CNC(=O)N2CCOCC2)n1 | i
O=C(c1ccco1)N1CCC(Oc2cccc(F)c2)C1 (centres undefined) | i
CNC(=O)[C@@H]1C[C@@H](O)CN1C1CCN(C(=O)Cc2cccc(C)c2)CC1 | 19%
